# Hits are enriched below; roughly 1.8% of the tested compounds scored in any of these assays.
# CIT2 TOR yeast: modulators of TOR pathway CIT2-GFP in S. cerevisiae; S. cerevisiae CIT2-GFP strain, flow cytometry, 3 h; 100 means same as DMSO wells; GFP response vs DMSO, % at 10 µM; actives 0.065% (n = 320,000); AID 2029;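 active means GFP response relative to DMSO above a set limit, near the screen mean plus 3 SD, cut at about 150% in these data; inconclusive means Fewer than 70 cells measured for a yeast strain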;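 further: ratio of well median GFP fluorescence to mean of DMSO wells on the plate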
# RPL19A-GFP yeast: modulators of TOR pathway RPL19A-GFP in S. cerevisiae. S. cerevisiae RPL19A-GFP strain, flow cytometry, 3 h; hits give low values. percent response vs DMSO, % at 10 µM. actives 0.3% (n = 330,000). AID 2025;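 active means percent response vs DMSO below 50%; inconclusive means fewer than 70 events counted for the yeast strain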;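 further: median channel GFP fluorescence of the barcoded RPL19A-GFP strain; lower means less RPL19A-GFP as with rapamycin TOR inhibition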
# Myeloid diff 2: myeloid differentiation induction | ER-HoxA9 myeloid progenitors, lysozyme-GFP differentiation, flow cytometry | calls only at 10 µM | actives 1% (n = 360,000) | AID 624256;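 active means normalized GFP-positive differentiation at or above the plate's own cutoff, the solvent-only control mean plus 3 SD; inconclusive means no clear call, values can overlap the other calls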;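 further: cells exposed to compound for four days before flow analysis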
# AGP1 TOR yeast: modulators of TOR pathway AGP1-GFP in S. cerevisiae; S. cerevisiae AGP1-GFP multiplex flow cytometry, 3 h; GFP as percent of DMSO wells; GFP response vs DMSO, % at 10 µM; actives 0.02% (n = 320,000);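 active means GFP response relative to DMSO above a set limit, near screen average plus 3 SD, cut at about 150% in these data; inconclusive means fewer than 70 cells counted for the yeast strain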;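 further: median GFP channel fluorescence of the gated AGP1 strain per well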
# MEP2 TOR yeast: alters MEP2-GFP fluorescence in TOR pathway yeast screen; S. cerevisiae MEP2-GFP strain, flow cytometry GFP, 3 h; 100% = DMSO control level; GFP response vs DMSO, % at 10 µM; actives 0.51% (n = 330,000); AID 2016;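 active means GFP response versus DMSO above a set limit, roughly screen mean plus 3 SD, cut at about 180% in these data; inconclusive means fewer than 70 cells counted for a yeast strain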;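 further: median GFP fluorescence of the barcode-gated MEP2-GFP cells per well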
# LAP4-GFP MLPCN: alters LAP4-GFP fluorescence in TOR pathway yeast screen; actives 0.34% (n = 320,000); GFP response vs DMSO, % at 10 µM; AID 2023; S. cerevisiae LAP4-GFP multiplex, flow cytometry GFP, 3 h; median GFP as percent of DMSO wells;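 active means GFP response vs DMSO above a set limit, about the screen mean plus 3 SD, cut at about 150% in these data; inconclusive means under 70 cell events counted for the yeast strain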
# Hits are given with their value; i = inactive; ? = inconclusive; nt = no result shown; + = active, no number; [ ] = dose if it differs, or a comment.
SMILES,CIT2 TOR yeast,RPL19A-GFP yeast,Myeloid diff 2,AGP1 TOR yeast,MEP2 TOR yeast,LAP4-GFP MLPCN
S=C(NCC1CCCO1)Nc1cc(Cl)c(Cl)cc1Cl (configuration not stated),i,i,i,i,i,i
C[C@H](CO)N1C[C@H](C)[C@@H](CN(C)C(=O)Nc2ccc(C(F)(F)F)cc2)Oc2ccc(NC(=O)C3CC3)cc2C1=O,i,i,i,i,i,i
O=C(CSc1nnc(C2COc3ccccc3O2)o1)N1CCCC1 (configuration not stated),i,i,i,158,445,172
CN1C(C(=O)Nc2ccccn2)=C(O)c2sccc2S1(=O)=O,i,i,+,i,i,i
CCOC(=O)[C@@H]1[C@H]2COc3cc(OC)ccc3[C@@H]2N2C(=O)N(c3cccc(F)c3)C(=O)[C@@]12C,i,i,i,i,i,i
COC(=O)c1c(C)[nH]c(C)c1-c1ccc(C)cc1,i,i,i,i,i,i
CN1CCN(c2ccccc2NC(=O)c2cc3ccccc3o2)CC1,i,i,+,i,i,i
Cc1nn(C)cc1C1C2=C(CC(C)(C)CC2=O)N(c2ccccc2)C2=C1C(=O)CC(C)(C)C2,i,i,i,i,i,i
COc1ccc(NC(=O)c2cnn3c(C(F)(F)F)cc(-c4ccco4)nc23)cc1OC,?,nt,i,i,250[may fluoresce violet],i
Cc1ccc(CNC(=O)[C@@H]2CCC(=O)N2Cc2ccco2)cc1,i,i,i,i,i,nt
O=C1C(C2=C(O)c3ccccc3C2=O)=Nc2ccccc21,i,i,+,i,i,i
Cc1ccc(N=Nc2ccc(O)c3ncccc23)cc1C,i,i,i,i,i,i
COc1ccc(Cl)cc1N1C(=O)C2CCCN2C1c1ccc(F)cc1 (configuration not stated),i,i,i,i,i,i
CC1(C)CCC[C@@]2(C)CC=C(C(=O)O)[C@@H]3C[C@]312,?,15[may fluoresce violet],i,?,480[may fluoresce violet],i
N#Cc1c(N)nc(Sc2ccc(Cl)cc2)c(C#N)c1-c1ccccc1Cl,i,i,+,i,i,i
Cc1ccccc1N(C(=O)CNC(=O)c1ccco1)C(C(=O)NC1CCCC1)c1ccncc1 (configuration not stated),i,i,i,i,i,i
Cc1cccc(-n2ccc(=O)c(C(=O)Nc3ccc(S(=O)(=O)Nc4nccs4)cc3)n2)c1,i,i,+,i,i,i
COc1ccc(Cl)cc1NC(=O)CN(C(=O)c1ccco1)C1CCCCC1,i,i,i,i,i,i
Cc1ccccc1COn1nnc2ccc(S(=O)(=O)N3CCOCC3)cc21,i,i,i,i,i,i
CCCCOc1ccc(C2OC34CCCCC3C(C#N)(C#N)C2(C#N)C(=N)O4)cc1 (configuration not stated),i,i,i,i,i,i
N#CC(C#N)=C1NC2(CCCCC2)Cc2ccccc21,nt,i,i,nt,i,nt
Cn1c(CO)cnc1S(=O)(=O)Cc1ccc([N+](=O)[O-])cc1,i,nt,i,i,i,i
O=C(NCc1ccc(F)cc1)C(c1ccco1)N(C(=O)c1csnn1)C1CC1 (configuration not stated),?,34[may fluoresce violet],i,?,219[may fluoresce violet],i
COC(=O)c1cc(OC)c(OC)cc1NC(=O)c1c(-c2ccccc2)noc1C,i,i,+,i,i,i
COc1cc2c(cc1N/C=C(\C#N)c1nc(-c3ccccc3)cs1)oc1ccccc12,i,i,+,i,i,i
SMILES,CIT2 TOR yeast,RPL19A-GFP yeast,Myeloid diff 2,AGP1 TOR yeast,MEP2 TOR yeast,LAP4-GFP MLPCN
CCC12OC(=N)C(C#N)(C1C)C(C#N)(C#N)C(c1ccccc1)O2 (configuration not stated),?,i,i,i,204[may fluoresce violet],i
Cn1nc(C(=O)Nc2cccc(S(N)(=O)=O)c2)c2ccccc2c1=O,i,i,i,i,i,i
C=CCn1c(C)cc(-c2csc(NC)n2)c1C,nt,nt,+,nt,nt,nt
O=[N+]([O-])c1cccc(COc2ncnc3cc([N+](=O)[O-])ccc23)c1,i,i,i,i,i,i
Cc1ccccc1N(CC(=O)O)S(C)(=O)=O,?,i,i,nt,229[may fluoresce violet],i
CCOC(=O)N1CCN(C(=O)CSc2nnc(C3COc4ccccc4O3)o2)CC1 (configuration not stated),i,i,i,i,i,i
O=C1Nc2ccccc2Nc2ccc([N+](=O)[O-])cc21,i,i,i,i,i,i
CCOc1ccccc1N(C(=O)Nc1cccc(Cl)c1)C1=NC(C)CS1 (configuration not stated),i,i,i,i,i,i
Cn1c(CNC(=O)CCNC(=O)c2ccccc2F)cc(=O)n(C)c1=O,i,i,i,i,i,i
Clc1ccc2nnc(Cl)n2n1,i,i,+,i,i,i
CC(C)CCn1c(CN2CCN(c3cccc(Cl)c3)CC2)nc2c1c(=O)n(C)c(=O)n2C,i,i,+,i,i,i
O=C(COc1ccc2ccc(=O)oc2c1)NC1CCN(Cc2ccccc2)CC1,i,i,i,i,i,i
O=C(N1CCN(c2ccccc2)CC1)C1(S(=O)(=O)c2ccc(Cl)cc2)CC1,i,i,+,i,i,i
CN(CC(=O)NCCc1ccc(Cl)cc1)S(=O)(=O)c1cccs1,?,19.6[may fluoresce violet],i,?,?,?
CCCCCNc1nc(-c2ccccc2)cs1,?,i,nt,nt,238[may fluoresce violet],i
O=S(=O)(NCc1cn2ccsc2n1)c1ccc(Oc2ccccc2)cc1,i,i,+,i,i,i
c1ccc(CCNc2nc(-c3ccncc3)cs2)cc1,i,i,i,i,i,i
COC(=O)c1cc(S(=O)(=O)C(C)C)c(S(C)=O)s1 (configuration not stated),?,32[may fluoresce violet],i,?,435[may fluoresce violet],i
CSC1=NC(C)(C)C=C(/C=C/c2ccc(Cl)cc2Cl)N1,i,i,+,i,i,i
COc1cc(Cl)c(NC2=CC(=O)C(=O)c3ccccc32)c(OC)c1,i,i,+,i,i,i
N#C/C(=C\c1ccc(N2CCOCC2)o1)c1nc2ccccc2[nH]1,i,i,+,i,i,i
COc1nc(N/N=C/c2ccc(-c3ccccc3[N+](=O)[O-])o2)nc(N2CCOCC2)n1,i,i,i,i,i,i
CS(=O)(=O)c1ccc(Cl)c(NC(=O)COC(=O)c2cccc(S(=O)(=O)N3CCCCC3)c2)c1,i,i,i,i,i,i
Cc1cc(C)c(NC(=O)C2CCCN2CCO)c(C)c1 (configuration not stated),i,i,+,i,i,i
Cc1cc(N)ccc1-n1nc2ccccc2n1,nt,i,+,nt,i,nt
COc1cc(Cl)ccc1OCc1cc(C(=O)N2CCN(c3ccccn3)CC2)no1,i,i,i,i,i,i
O=C(CCCC(=O)OCC1CCCO1)OCC1CCCO1 (configuration not stated),?,i,nt,nt,281[may fluoresce violet],i
C=CCn1c(Cc2cccs2)nnc1SCC(=O)NC1CC1,i,i,i,i,i,i
O=C1C(=Cc2ccco2)CCC1=Cc1ccco1,nt,nt,i,nt,nt,nt
